Compound activity from PubChem.
Hits are enriched below; roughly 22% of the tested compounds scored in any of these assays.
Pf growth 48h – Primary qHTS for delayed death inhibitors of the malarial parasite plastid, 48 hour incubation; P. falciparum luciferase growth in erythrocytes, 48 h; Potency, µM (top dose mostly 28.7 µM), inactives show at the top dose activity change, negative = inhibition, actives largely listed as inhibitors; actives 5.9% (n = 310,000); note: potency is the fitted concentration of half-maximal effect; % is set by controls: 0 for no effect and ±100 for the full control effect
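In quantitative HTS format, infected erythrocytes bearing luciferase-reporter parasites were treated for a single generation at 37 C. Luminescence after adding detection reagent served as the growth measure.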
Cycloheximide cs – Cycloheximide Counterscreen for Small Molecule Inhibitors of Shiga Toxin; AID 2314, 2010; max response, %; actives 12% (n = 300,000); cell reporter, cycloheximide protein synthesis inhibition counterscreen; in the data active = max response mostly above about 13%, no sharp cut-off; inactive = mostly below about 14%; note: read at 38.3 µM for the half of the compounds with a filed dose; 0% is about no effect
Pf growth 96h – Primary qHTS for delayed death inhibitors of the malarial parasite plastid, 96 hour incubation. P. falciparum luciferase reporter growth, 96 h. Potency, µM (top dose mostly 28.7 µM), inactives show top-dose activity change, negative = inhibition, hits mostly inhibitors. AID 504834, 2011. actives 6.9% (n = 320,000); note: potency is the fitted concentration of half-maximal effect; % is set by controls: 0 for no effect and ±100 for the full control effect
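Erythrocytes infected with luciferase-expressing P. falciparum were dispensed at 2% hematocrit and 0.05% parasitemia (final), then incubated with compounds 96 hours at 37 C in 5% CO2. Luminescence after detection reagent addition reported growth.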
Shiga toxin inh – A qHTS for Small Molecule Inhibitors of Shiga Toxin; Vero cells, Shiga toxin protein synthesis inhibition reporter; inhibition, % at 38.7 µM; actives 9.2% (n = 290,000); AID 2315, 2010; in the data active = inhibition mostly above about 28%, no sharp cut-off; inactive = mostly below about 43%; note: 0% is about no effect
LmPK inh – qHTS Assay for Inhibitors of Leishmania Mexicana Pyruvate Kinase (LmPK); Q27686; purified LmPK, Kinase-Glo ATP luminescence, 1 h; Potency, µM (doses to about 57.5 µM), for inactives: at the top dose activity change, negative = inhibition, hits mostly inhibitors; actives 0.37% (n = 290,000); AID 1721, 2009; note: potency is the fitted concentration of half-maximal effect; % is set by controls: 0 for no effect and ±100 for the full control effect
Target sequence (Q27686 whole entry, looked up): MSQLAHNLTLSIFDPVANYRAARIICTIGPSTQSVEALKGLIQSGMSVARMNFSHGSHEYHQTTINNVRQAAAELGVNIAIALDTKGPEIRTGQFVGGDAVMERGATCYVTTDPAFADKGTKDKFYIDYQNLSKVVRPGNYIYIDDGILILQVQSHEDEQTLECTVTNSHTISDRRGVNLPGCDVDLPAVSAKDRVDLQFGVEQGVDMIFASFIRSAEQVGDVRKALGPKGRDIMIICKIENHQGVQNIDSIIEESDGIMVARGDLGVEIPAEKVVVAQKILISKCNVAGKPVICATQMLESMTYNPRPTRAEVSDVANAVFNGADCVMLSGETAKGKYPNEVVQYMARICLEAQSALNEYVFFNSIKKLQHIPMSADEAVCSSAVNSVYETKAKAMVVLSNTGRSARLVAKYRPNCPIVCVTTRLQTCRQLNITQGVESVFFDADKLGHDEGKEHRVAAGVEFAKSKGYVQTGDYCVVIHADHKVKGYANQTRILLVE
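0.1 nM LmPK, 0.5 mM PEP, 0.1 mM ADP; 50 mM imidazole pH 7.2, 7 mM MgCl2, 50 mM KCl; 1 h RT. Kinase-Glo luminescence readout, normalized to no-enzyme (full inhibition) and uninhibited wells.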
Active calls of the source: *; u = inconclusive; x = not tested or not shown. Unless noted, calls come from the whole dose curve; as a rule, active = well fitted inhibition curve with a large enough effect; inconclusive = small, poorly fitted or top-dose-only effect, or another doubt; inactive = no such curve, though single readings can be large or run the other way.

SMILES | Pf growth 48h | Cycloheximide cs | Pf growth 96h | Shiga toxin inh | LmPK inh
COc1ccccc1N1CCN(C(=O)CSc2nc(-c3ccccc3)cc(=O)[nH]2)CC1 | -24% | -1 | -20% | 14 | 0%
CC(C)C[C@H](NC(=O)c1nc[nH]c1C(=O)N[C@@H](CC(C)C)C(=O)OCc1ccccc1)C(=O)OCc1ccccc1 | u | 1 | 12µM* | -1 | -3%
CCc1ccc(Nc2ncc3c(n2)CC(C)(C)CC3=O)cc1 | 154% | 57* | 183% | 75* | 2%
COc1ccc(-c2ccc(=O)n(Cc3ccccc3)n2)cc1 | -14% | 21* | 0% | 28* | 0%
C[C@H](CCC(=O)NCC(=O)O)[C@H]1CC[C@H]2C3[C@H](O)C[C@@H]4C[C@H](O)CC[C@]4(C)[C@H]3C[C@H](O)[C@]12C (stereo not given in full) | 15% | x | 7% | x | x
C=CCN1C(=O)NC(=O)/C(=C/C=C/c2ccccc2)C1=O | 19% | 17 | u | 37 | -4%
Cc1cc(COc2ccccc2O)on1 | x | -1 | 15% | -10 | 12%
O=C(O)CCC(CNS(=O)(=O)c1ccccc1)C(F)(F)F (stereo not given) | -9% | -3 | u | -14 | 0%
COc1cccc(NC(=O)c2ccc3nc(C)sc3c2)c1 | 14% | 38* | u | 60* | -5%
COc1ccc(COC[C@H](C)[C@H](O[Si](C)(C)C)[C@@H](C)[C@H]2OC(=O)[C@H]2C)cc1 | x | 6 | x | 16 | x
CCOC(=O)c1[nH]c(=O)[nH]c1CN(Cc1ccco1)Cc1[nH]c(=O)[nH]c1C(=O)OCC | 20% | 1 | 21% | -1 | 11%
O=C(CNC(=O)c1ccccc1)NCCc1nc2ccccc2[nH]1 | 13% | 1 | x | 5 | -4%
C/C(=N\NC(=O)c1ccc(Cl)cc1)c1ccc2[nH]ccc2c1 | 16% | 24* | u | 57 | -5%
Cc1nn(-c2ccc(F)cc2)c(Cl)c1/C=N/NC(=O)c1ccc(O)cc1 | u | 20* | -24% | 61* | 4%
O=C1N/C(=N\N=C\c2cccnc2)SC1Cc1ccc(SC(F)F)cc1 (stereo not given) | 3.3µM* | 8 | x | -15 | 2%
COc1ccc(NC(=O)OC(CN2CCCCC2)C(F)(F)F)cc1 (stereo not given) | 31% | 21* | 40% | 21 | -9%
Cc1ccc(/C(O)=C2/C(=O)C(=O)N(CCN3CCOCC3)C2c2cccs2)cc1 (stereo not given) | 1% | 11* | -11% | 20 | 0%
O=C(Nc1cnn(Cc2ccc(Cl)cc2Cl)c1)c1cc(-c2cccs2)on1 | u | -1 | u | -8 | 0%
OC12CC3C[C@H](C1)C(N1CCOCC1)[C@@H](C3)C2 (stereo not given in full) | 1% | -3 | u | -14 | -3%
CCN1C(=NCC(C)C)N[C@@H](c2cccc(C(F)(F)F)c2)C(C(=O)OC)=C1C | 13µM* | -3 | 0.93µM* | -8 | -8%
CCOc1ccc(N(C(=O)c2snc(C(N)=O)c2N)C(C(=O)NC2CCCC2)c2ccncc2)cc1 (stereo not given) | 0% | -6 | u | 2 | -2%
O=C1c2ccccc2NC(c2ccc(-c3cccc([N+](=O)[O-])c3)o2)N1O (stereo not given) | u | 1 | u | -3 | 0%
CSc1ccccc1NC(=O)c1ccccc1N(Cc1ccccc1)S(C)(=O)=O | -10% | -2 | 1% | -24 | 1%
CN(C1=NC(=O)C(CC(=O)Nc2ccc(Br)cc2)S1)c1ccc(O)cc1 (stereo not given) | -11% | -5 | 5.2µM* | -2 | -8%
CCOc1ccc(CNC(c2ccccc2)c2ccccc2)cc1 | -14% | -2 | -71% | 12 | 2%
SMILES | Pf growth 48h | Cycloheximide cs | Pf growth 96h | Shiga toxin inh | LmPK inh
O=C(Nc1ccccc1C(=O)O)c1cccc(NC(=O)c2ccccc2Cl)c1 | 15% | 2 | 10µM* | x | 31%
N#CCCN(C(=O)COc1ccc(Cl)cc1Cl)c1ccccc1 | -29% | 19* | u | 29 | 1%
Cc1ccccc1C(=O)Nc1ccc(C(=O)N/N=C/c2ccccn2)cc1 | 8% | -1 | 10% | -8 | -9%
Cc1ccc(C(=O)N2CCN(c3ccc([N+](=O)[O-])c(NCc4cccnc4)c3)CC2)cc1 | 8.3µM* | -6 | 3.7µM* | 13 | 0%
CC1CCN(c2ncnc3c2cnn3-c2ccccc2)CC1 | x | 42* | 141% | 75* | 5%
CN1CCC(CO)(Cc2ccccc2)CC1 | 35% | -4 | 3.7µM* | -9 | -1%
CCn1cc(C(=O)NC(=S)Nc2ccccc2[N+](=O)[O-])cn1 | -6% | 35* | 32% | 58* | 0%
Cc1cccc(CN2C(=O)N/C(=C/c3cc(C)n(-c4ccccn4)c3C)C2=O)c1 | 13µM* | 19 | x | -7 | 0%
OC(COC(c1ccc(F)cc1)c1ccc(F)cc1)CN1CCCC(C(F)(F)F)C1 (stereo not given) | -85% | 0 | u | -4 | 1%
Cc1ccc(S(=O)(=O)N(C)C)cc1NC(=O)COC(=O)C1=COCCO1 | -3% | x | -12% | x | x
Cc1ccc(N2C(N)=NC(N)=NC23CCCC3)c(C)c1 | u | 2 | u | 16 | 1%
O=C(CNC(=O)c1cccs1)Nc1ccncc1 | 7% | x | 2% | x | x
O=C(Nc1nc(=O)c2ccccc2s1)c1ccc(F)cc1 | 231% | 15* | u | 50* | -10%
CCC(=O)Nc1sc2c(c1C(=O)OC)CCN(Cc1ccccc1)C2 | u | -1 | -4% | -3 | 1%
O=C(c1cccnc1)n1nc(-c2ccco2)nc1NCc1cccs1 | 57% | 37* | 41% | 124* | 0%
COc1ccc(S(=O)(=O)N(CC(=O)O)c2ccccn2)cc1 | x | 9 | -19% | -6 | -1%
CC(/C=N/NC(=O)CSc1nc2ccccc2n1C)=C\c1ccco1 | 1% | -2 | -18% | 6 | 4%
CC1(C)CC2(CCCN(CC(O)(c3ccccc3)c3ccccc3)C2)CCO1 (stereo not given) | u | 7 | u | 22 | 2%
Cc1cc(C(=O)NNC(=S)NC2CCCCC2)cs1 | 74% | 17* | 5% | 34 | -8%
CCNC(=O)c1ccccc1NC(=O)C1CC(=O)N(C(C)C)C1 (stereo not given) | -25% | 2 | -1% | -6 | 3%
COc1ccccc1NC(=O)CNc1ccc(F)c(Cl)c1 | u | 0 | 15µM* | -3 | -3%
